Here are results for twelve molecules from PubChem BioAssay (EPA / NIEHS).

Experiment [1] can be described thus: CCTE_Shafer_MEA_dev_firing_rate_mean: CCTE's Neural Network Formation Assay for Mean Firing Rate, Shafer Lab (AID 2284031).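 On AC50: curve fitted for loss of firing so AC50 reflects decreased mean firing rate.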 An outline of the steps: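 Primary rat cortical neurons on 48-well, 16-electrode MEAs (PEI-coated, laminin at plating), exposed from day 0 with compound renewed at DIV 5 and 9. Spikes recorded DIV 5, 7, 9, 12; well-mean firing rate collapsed to trapezoidal AUC, loss-of-signal vs DMSO.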

Experiment [2] in a line: CCTE_Shafer_MEA_dev_per_burst_spike_percent: CCTE's Neural Network Formation Assay for Percent of Spikes in a Burst, Shafer Lab (AID 2284032).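 On AC50: fitted as a decrease in burst spike percentage below DMSO baseline.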 An outline of the steps:
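Rat primary cortical neurons on 16-electrode MEA wells, dosed from plating day 0 for 12 days with renewal on DIV 5 and 9; spikes-in-bursts percentage averaged over bursting electrodes, collapsed as AUC across days 5, 7, 9, 12; loss direction versus DMSO.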

A short description of experiment [3]: CCTE_Deisenroth_AIME_384WELL_CTox_Active: Cytotoxicity Assessment (CTOX) in CCTE's 384-well Estrogen Receptor Transactivation Assay with AIME metabolic competence (metabolism positive), Deisenroth Lab (AID 2284037; active means hit-call score of the fitted dose curve at least 0.9, where 1 is the maximum;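 further: chemicals first conditioned 2 h by alginate-bound induced rat liver S9 before cells; activity means signal loss indicating cell death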). In a few lines:
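Cytotoxicity in VM7Luc4E2 breast cells, 24 hour, measured as protease-substrate fluorescence loss, after 2-hour metabolic conditioning with induced rat hepatic S9 in alginate microspheres. Concentrations 0.002 - 200 uM, 10 points, bidirectional fitting.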

The nature of experiment [4]: CCTE_Deisenroth_AIME_384WELL_CTox_Inactive: Cytotoxicity Assessment (CTOX) in CCTE's 384-well Estrogen Receptor Transactivation Assay without AIME metabolic competence (metabolism negative), Deisenroth Lab (AID 2284039; active means hit-call score of the fitted dose curve at least 0.9, where 1 is the maximum;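 further: cell viability via live-cell protease substrate cleaved to fluorescent probe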). An outline of the steps: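 Fluorescent protease-substrate viability readout after 24 h exposure of VM7Luc4E2 cells to conditioned medium. Chemicals (0.002–200 uM) first sat 2 h over alginate-water beads, no S9. Data fitted bidirectionally, loss of signal meaning viability loss.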

Experiment [5] is described as follows: CCTE_Shafer_MEA_dev_active_electrodes_number: CCTE's Neural Network Formation Assay for Number of Active Electrodes, Shafer Lab (AID 2284040; active means hit-call score of the fitted dose curve at least 0.9, where 1 is the maximum;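 on AC50: potency for loss of active electrodes versus DMSO so lower counts are hits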). An outline of the steps:
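Rat cortical primary cultures, 1.5 x 10^5 cells/well, PEI-coated MEA, laminin drop. Continuous exposure DIV 0–12; full media/compound change DIV 5, 9. Readout: electrodes with mean firing ≥5 spikes/min; AUC across days; loss vs DMSO.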

The nature of experiment [6]: CCTE_Shafer_MEA_dev_burst_rate: CCTE's Neural Network Formation Assay for Burst Rate, Shafer Lab (AID 2284042).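 On AC50: potency for loss of burst rate below DMSO control.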 In a few lines: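 Exposure ran continuously over 12 days of network development in rat cortical cultures, with compound refreshed during full media changes on DIV 5 and 9. Single-electrode bursts per recording time, well-mean over active electrodes, trapezoidal AUC across days 5–12, fitted downward relative to DMSO.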

Experiment [7] can be described thus: CCTE_Shafer_MEA_dev_bursting_electrodes_number: CCTE's Neural Network Formation Assay for Number of Bursting Electrodes, Shafer Lab (AID 2284043; active means hit-call score of the fitted dose curve at least 0.9, where 1 is the maximum;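 on AC50: potency is for loss of bursting electrodes relative to DMSO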). In a few lines:
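Read-out is the per-well number of electrodes bursting at least once every 2 minutes, recorded on days 5, 7, 9 and 12 and collapsed by trapezoidal area under the curve. Cultures were primary rat cortical neurons on MEA plates, treated continuously from plating.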

Experiment [8] is described as follows: CCTE_Shafer_MEA_dev_per_burst_interspike_interval: CCTE's Neural Network Formation Assay for Burst Interspike Interval, Shafer Lab (AID 2284044).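 Further: mean spike spacing inside bursts as AUC over recordings on days 5 7 9 12.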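 On AC50: potency for a decrease of within-burst interspike interval below DMSO level.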 An outline of the steps:
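Neurons from rat cortex plated onto PEI-coated MEA wells with laminin […] at 1.5 x 10^5 cells/well, then treated from day 0. Media and compound fully replaced on DIV 5 and 9. Extracellular spontaneous firing recorded four times; interspike interval per burst summarised as AUC.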

Experiment [9] is described as follows: CCTE_Shafer_MEA_dev_burst_duration_mean: CCTE's Neural Network Formation Assay for Mean Burst Duration, Shafer Lab (AID 2284045).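 On AC50: curve fitted for loss meaning shorter burst duration than DMSO.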 In a few lines:
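Read-out: average first-to-last-spike interval within single-electrode bursts, averaged over bursting electrodes per well, then summarised as area under the curve across days 5, 7, 9 and 12. Developing rat cortical networks were exposed from day 0.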

Experiment [10] can be described thus: CCTE_Shafer_MEA_dev_interburst_interval_mean: CCTE's Neural Network Formation Assay for Mean Interburst Interval, Shafer Lab (AID 2284046).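 Further: curve fitted for decrease in interburst interval relative to DMSO.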 An outline of the steps: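 Primary rat cortical neurons on PEI-coated 48-well MEA plates (laminin added with cells at plating) (16 electrodes/well), exposed from plating day 0 with renewal at DIV 5 and 9. Mean inter-burst interval averaged over bursting electrodes, AUC across days 5, 7, 9, 12; DMSO baseline.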

Experiment [11] can be described thus: CCTE_Shafer_MEA_dev_inter_network_spike_interval_mean: CCTE's Neural Network Formation Assay for Mean Inter-network Spike Interval, Shafer Lab (AID 2284047). In a few lines:
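Mean time between consecutive network-spike peaks, recorded extracellularly (adaptive spike detection) on DIV 5, 7, 9 and 12, summarized as trapezoidal AUC. Rat cortical cultures on MEAs dosed continuously days 0–12, re-dosed at feeds; loss-of-signal fit relative to DMSO.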

A short description of experiment [12]: CCTE_Shafer_MEA_dev_network_spike_number: CCTE's Neural Network Formation Assay for Number of Network Spikes, Shafer Lab (AID 2284048).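 Further: synchronized bursts across electrodes counted on days 5 7 9 12 and integrated as AUC.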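 On AC50: fit as a loss of signal meaning fewer network spikes than DMSO.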 An outline of the steps:
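Developing networks of primary rat cortical neurons are treated over 12 days starting at plating, with media and compound fully replaced on DIV 5 and 9. Network spike counts from four recording days are integrated as trapezoidal AUC.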

For experiment [13], the target named is Estrogen receptor (Homo sapiens) (UniProt P03372). The experiment can be described thus: CCTE_Deisenroth_AIME_384WELL_LUC_Active: CCTE's 384-well Estrogen Receptor Transactivation Assay with AIME metabolic competence (ERTA luciferase; metabolism positive), Deisenroth Lab (AID 2284030; active means hit-call score of the fitted dose curve at least 0.9, where 1 is the maximum). An outline of the steps:
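AIME metabolism-positive mode: chemicals 0.002 - 200 uM, 2 h with alginate-bound PB/BNF-induced rat S9 → medium to VM7Luc4E2 ERTA, 24 h → luciferase. Positive fit vs 17beta-estradiol; n=4 typical.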

Experiment [14] has the same target. Nature of the experiment: CCTE_Deisenroth_AIME_384WELL_LUC_Inactive: CCTE's 384-well Estrogen Receptor Transactivation Assay without AIME metabolic competence (ERTA luciferase; metabolism negative), Deisenroth Lab (AID 2284038; active means hit-call score of the fitted dose curve at least 0.9, where 1 is the maximum;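 further: VM7Luc4E2 breast cells given medium preincubated 2 h with S9-free microspheres; hits raise estrogen receptor luciferase signal so potencies reflect agonists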). In a few lines:
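Chemicals (10-point series, 0.002 - 200 uM) were incubated 2 hours with alginate-water microsphere lids lacking S9, then the conditioned medium was transferred to VM7Luc4E2 breast cells for 24 hour. Luciferase induction was read by bioluminescence, fitted upward relative to 17beta-estradiol.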

Experiment [15] shares this target. Nature of the experiment: CCTE_Deisenroth_AIME_384WELL_LUC_Shift: CCTE's 384-well Estrogen Receptor Transactivation Assay with AIME metabolic competence data shift (ERTA luciferase; difference in metabolism positive and negative), Deisenroth Lab (AID 2284041).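 Further: shift is response with S9 minus without S9 so positive means metabolism raised ER signal.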 In a few lines: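 Test chemicals (0.002–200 uM, 10-point) were pre-incubated 2 h with alginate microspheres containing phenobarbital/beta-naphthoflavone-induced male Sprague Dawley rat liver S9 or water, then medium was transferred to VM7Luc4E2 cells for 24 h luciferase readout; shift = S9-positive minus S9-negative normalized response.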

Experiment [16] in a line: CCTE_Shafer_MEA_acute_network_burst_percentage: CCTE's Neural Acute Assay for Percentage of Network Bursts, Shafer Lab (AID 2284022).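 Further: curves fitted for loss so actives lower network burst percentage.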 An outline of the steps: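 Readout is the fraction of spikes falling in network bursts, expressed as per-well percent change from a 40-min pre-exposure baseline. Primary rat cortical neurons on MEA were exposed to 0.03-40 uM compound on DIV 13 or 15 and recorded for 40 min at 37 C.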

Experiment [17] can be described thus: CCTE_Shafer_MEA_acute_cross_correlation_area: CCTE's Neural Acute Assay for Area of Cross Correlation, Shafer Lab (AID 2284024).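 Further: rat primary cortical neuron networks on 48-well MEA at DIV 13 or 15 with 40 min exposure; area under pooled inter-electrode spike cross-correlation near zero lag as percent change from own baseline; curves fitted for loss of cross-correlation area so actives lower synchrony.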 In a few lines: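 Plates equilibrated 20 min at 37 C, then 40 min baseline was recorded, compound was added (0.03-40 uM), and a further 40 min was recorded. Wells needed ≥10 active electrodes (≥5 spikes/min) on exposure day.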
A short description of experiment [18]: CCTE_Shafer_MEA_acute_cross_correlation_HWHM: CCTE's Neural Acute Assay for Cross Correlation at Half Width at Half Maximum, Shafer Lab (AID 2284026).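 Further: percent change per well from pre-dose baseline in spike cross-correlogram half width; hits are a decrease in cross-correlogram half width relative to DMSO.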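 On outcome: spontaneous network firing of rat primary cortical neurons on multiwell microelectrode arrays.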 In a few lines:
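Rat cortical neuron cultures on microelectrode arrays were equilibrated 20 min at 37 C, recorded 40 min at baseline, then 40 min after compound addition (0.03-40 uM, ≥3 wells). Spikes were detected at 8x rms noise after 300-5000 Hz band-pass filtering.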

The nature of experiment [19]: CCTE_Shafer_MEA_acute_synchrony_index: CCTE's Neural Acute Assay for Synchrony, Shafer Lab (AID 2284027).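 Further: network synchrony index of spontaneous spiking in primary rat cortical neurons on MEAs; fitted for loss of signal so actives lower synchrony relative to DMSO.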 An outline of the steps:
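Primary rat cortical neurons on 16-electrode MEA wells were recorded 40 min at baseline (DIV 13 or 15) and 40 min after compound (0.03-40 uM) at 37 C. Synchrony index (0-1) expressed as percent change from baseline, versus DMSO.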

“And” between values parts separate entries of the source, which are not always exact repeats. Equal entries are not always repeated. Inconclusive results are not listed. Some compounds were tested as several samples or in several runs, with calls that do not always agree. The source made the active and inactive calls. How the source made its calls, unless noted: active means hit-call score of the fitted dose curve at least 0.9, where 1 is the maximum; inactive means score below 0.9.

Chain of Estrogen receptor (Homo sapiens) (P03372 whole entry, looked up): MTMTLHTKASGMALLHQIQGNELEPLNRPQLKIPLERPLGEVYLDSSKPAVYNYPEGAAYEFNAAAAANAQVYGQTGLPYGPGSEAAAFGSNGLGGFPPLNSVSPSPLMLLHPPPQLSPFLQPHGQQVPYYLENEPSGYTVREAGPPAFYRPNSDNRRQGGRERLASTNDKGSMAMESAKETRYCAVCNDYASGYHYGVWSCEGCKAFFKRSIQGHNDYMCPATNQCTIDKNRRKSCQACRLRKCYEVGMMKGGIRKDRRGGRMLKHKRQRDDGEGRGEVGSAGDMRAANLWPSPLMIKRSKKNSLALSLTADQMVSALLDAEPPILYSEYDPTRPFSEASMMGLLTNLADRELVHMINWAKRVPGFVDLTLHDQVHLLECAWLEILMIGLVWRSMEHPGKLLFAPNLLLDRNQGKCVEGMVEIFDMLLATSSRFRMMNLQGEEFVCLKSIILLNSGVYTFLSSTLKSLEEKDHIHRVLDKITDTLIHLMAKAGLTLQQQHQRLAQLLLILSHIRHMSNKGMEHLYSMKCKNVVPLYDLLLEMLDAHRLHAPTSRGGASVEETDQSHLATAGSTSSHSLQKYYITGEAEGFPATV

As for `CN(C)[C@@H]1C(=O)C(C(N)=O)=C(O)[C@@]2(O)C(=O)C3=C(O)c4c(O)cccc4[C@@](C)(O)[C@H]3C[C@@H]12`, the result in [1], in [2], in experiment [3], in [5], in experiment [6] and in experiment [7] was inactive. Further, the molecule was called inactive in experiment [8], in experiment [9], in [10], in experiment [11] and in experiment [12]. The half-maximal activity concentration (AC50) in [4] was 103 µM (active).

Turning to `O=C(Nc1ccccc1)c1ccccc1I`, the AC50 was 38.4 µM (active) in [13], 23.7 µM (active) in experiment [14] and 6.87 µM (active) in [15]. Further, the molecule was called inactive in [4].

In the case of `CCNS(=O)(=O)C(F)(F)C(F)(F)C(F)(F)C(F)(F)C(F)(F)C(F)(F)C(F)(F)C(F)(F)F`, the outcome in experiment [1], in [3], in experiment [6], in experiment [8], in [9] and in experiment [10] was inactive. Moreover, the outcome in experiment [11] and in [12] was inactive. Also, the AC50 was 15 µM (active) and 3.54 µM (active) in experiment [2]; 7.41 µM (active) and 2.98 µM (active) in [5]; 15 µM (active) and 2.98 µM (active) in experiment [7]; 2.98 µM (active) in experiment [12].

Consider `COP(=S)(OC)SCN1C(=O)c2ccccc2C1=O`, for which the AC50 in experiment [1] was 83.2 µM (active); in experiment [2] it was 32.8 µM (active) and 51.5 µM (active); in experiment [5], 61.1 µM (active) and 51.5 µM (active); in [6], 61.3 µM (active); in [7], 32.6 µM (active) and 51.5 µM (active); in experiment [8], 11.2 µM (active). For the same molecule, the outcome in experiment [1], in experiment [6], in experiment [8], in experiment [9], in experiment [10] and in experiment [11] was inactive. For the same molecule, the molecule was called inactive in experiment [12].

`Nc1cc(Cl)cc(C(=O)O)c1Cl`: the outcome in [1], in experiment [2], in experiment [5], in experiment [6], in experiment [7] and in experiment [8] was inactive. Also, the molecule was classed as inactive in experiment [9], in [10], in [11] and in experiment [12].

`CCCCCCCCOC(=O)c1ccc(C(=O)OCCCCCCCC)c(C(=O)OCCCCCCCC)c1`: the outcome in [3] and in [4] was inactive.

`C1=Cc2cccc3cccc1c23`: the result in experiment [1], in experiment [2], in [5], in experiment [6], in experiment [7] and in experiment [8] was inactive. The molecule was called inactive in experiment [9], in experiment [10], in experiment [11] and in experiment [12].

Take `Cc1ccc(N)c(N)c1`: the AC50 in [16] is 9.87 µM (active); in experiment [19], 20 µM (active). For the same molecule, the molecule was called inactive in experiment [17], in experiment [18], in experiment [3] and in experiment [4].

As to `OCCCBr`, the molecule was classed as inactive in [13], in experiment [3], in [14], in experiment [4] and in experiment [15].

As for `[O-][Cl+]O`, the molecule was called inactive in experiment [13], in experiment [1], in experiment [2], in experiment [3], in [14] and in experiment [4]. For the same molecule, the outcome in experiment [5], in experiment [15], in experiment [6], in [8], in [10] and in experiment [11] was inactive. For the same molecule, the call in experiment [12] was inactive. In experiment [9], the AC50 is 15 µM (active).

Consider `O=[N+]([O-])c1ccc(Oc2ccc(Cl)cc2Cl)cc1`, for which the AC50 in experiment [16] was 20 µM (active); in experiment [18] it was 10.9 µM (active); in experiment [19], 10.9 µM (active). The molecule was called inactive in [17], in [3] and in [4].

Regarding `c1ccc(N=Nc2ccccc2)cc1`, the AC50 in experiment [16] was 5.14 µM (active). For the same molecule, the result in experiment [17], in [18], in experiment [19], in [3] and in [4] was inactive.
